# Measured values published in PMC7819943, “Rice protein-binding microarrays: a tool to detect cis-acting elements near promoter regions in rice”.
# Whole data set: some 39,000 sequences, median “fluorescence intensity (a.u.)” near 4,300, cut for the highest 2% near 39,000. The full list was thinned out, with the highest values kept by preference.
# Molecular target: T1, OsSMF1 (Oryza sativa, UniProt Q6ZLB0 1-436)
# T1 sequence: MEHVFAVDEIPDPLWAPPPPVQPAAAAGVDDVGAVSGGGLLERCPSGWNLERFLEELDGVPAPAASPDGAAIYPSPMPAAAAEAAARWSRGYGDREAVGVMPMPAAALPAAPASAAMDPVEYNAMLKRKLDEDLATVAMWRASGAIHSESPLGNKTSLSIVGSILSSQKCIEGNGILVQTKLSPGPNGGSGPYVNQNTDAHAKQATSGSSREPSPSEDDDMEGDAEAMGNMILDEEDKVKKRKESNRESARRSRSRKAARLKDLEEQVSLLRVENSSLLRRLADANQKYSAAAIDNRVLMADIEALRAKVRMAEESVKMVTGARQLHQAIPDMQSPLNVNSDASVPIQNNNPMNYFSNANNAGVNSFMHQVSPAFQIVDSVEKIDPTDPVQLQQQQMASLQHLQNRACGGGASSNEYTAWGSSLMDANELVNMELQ
# Test: protein-binding microarray (RPBM); PBS, 2% BSA, 51.3 ng/ul salmon testes DNA, 50 uM zinc acetate, 200 nM TF, 25 C, 1 h; high values mean tight binding
# Details: protein: recombinant; tags: N-terminal polyhistidine and DsRed monomer fusion (pET32a); chain copies: 2; label: CyDye5-dUTP incorporated in the synthesized complementary strand; 3' TTTTT single-stranded linker to array surface; dsDNA, one strand shown
# Outline: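 Per-feature fluorescence intensity (arbitrary units), read on an Axon 4000B scanner, is the binding signal. Transcription factors carrying an N-terminal polyhistidine tag and DsRed fusion were expressed in E. coli BL21-CodonPlus and purified on Ni–NTA. A custom Agilent array, made double-stranded by primer extension with Cy5-dUTP and blocked with 2% BSA, was incubated with 200 nM protein in PBS, 2% BSA, salmon testes DNA and 50 µM zinc acetate at 25 °C for 1 h and then washed.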
row,Sequence,binding signal
1,CATAGCCCTCTGTCGCGGGCGCCGCTGTCCACCGTCCTCCCGGAGTCACCTAGTGCAG,43900 fluorescence intensity (a.u.)
2,TCCAATCAGACGACTATTCCTATGTTTTACAATTCTCTATCGGAGTCACCTAGTGCAG,51200 fluorescence intensity (a.u.)
3,TAAACATATATGCATGGATGATGTCATGGAAACATGGATTCGGAGTCACCTAGTGCAG,4690 fluorescence intensity (a.u.)
4,ACCCGCGCGCCGGCCGCGTCATCGACGACATCGTGCGTACCGGAGTCACCTAGTGCAG,3920 fluorescence intensity (a.u.)
5,TGATCAATCAAGAAGACGATCGTGCCGATATCATGGCACCCGGAGTCACCTAGTGCAG,3940 fluorescence intensity (a.u.)
6,GGATCGAAACTTGTGTTAAACACGTCAACTTCATGCATCTCGGAGTCACCTAGTGCAG,3310 fluorescence intensity (a.u.)
7,ATGTTTCTGCGGCCCGTCATCCGTGTTTGAGTCGGTTATACGGAGTCACCTAGTGCAG,4220 fluorescence intensity (a.u.)
8,TCAATAATGTGTGCGTGACCTGGGCAAGTGGCGGTAGCAACGGAGTCACCTAGTGCAG,3540 fluorescence intensity (a.u.)
9,AAATCCTTGTCTTCCCACGCTGACGCTGCTGTGTCCAGGTCGGAGTCACCTAGTGCAG,4530 fluorescence intensity (a.u.)
10,ATACAGTAAATATTTGCTAATGACGGATTAATTAGGCTTACGGAGTCACCTAGTGCAG,3790 fluorescence intensity (a.u.)
11,AAACTTCTCTTCAGATAAAGATTTACTACCGTGTCAAATTCGGAGTCACCTAGTGCAG,3800 fluorescence intensity (a.u.)
12,GTGCGGATGGGGAGGTGTGGTGGAAGGGTGGACAGTGGAGCGGAGTCACCTAGTGCAG,3410 fluorescence intensity (a.u.)
13,TTCTCTCCGTCTTCCTCCAGCACTGAATTTGTCGCTGGCGCGGAGTCACCTAGTGCAG,64900 fluorescence intensity (a.u.)
14,ACACTTATCGACGTGCCAGCGCGACGCAATATGCTCCGATCGGAGTCACCTAGTGCAG,5400 fluorescence intensity (a.u.)
15,GCAACATAACCCATCCTAGATTGCTATATATTGGGACGAACGGAGTCACCTAGTGCAG,65500 fluorescence intensity (a.u.)
16,TATAAGCACAATGCAGCCTAGTTGTTGCCGTGACCTGAGTCGGAGTCACCTAGTGCAG,3180 fluorescence intensity (a.u.)
17,CCATTCATGCCCGTGATATCCTGGCTCCACGAGCTCTGCTCGGAGTCACCTAGTGCAG,59000 fluorescence intensity (a.u.)
18,GGCCGCGTGCGTGTGTCCAAACCTTCTCCACGCATTTCCTCGGAGTCACCTAGTGCAG,4220 fluorescence intensity (a.u.)
19,TCAATCATGAGGACATGGTAATATATTGCTTGTGTTGCTTCGGAGTCACCTAGTGCAG,3550 fluorescence intensity (a.u.)
20,CGAGGTGAGGCGGAGGGGAGGCAGAGGGGTAGAGGAGGGTCGGAGTCACCTAGTGCAG,5260 fluorescence intensity (a.u.)
21,ACCTAAACGAGCCAACACGCACGCTCATCGCATCTTTGCGCGGAGTCACCTAGTGCAG,3810 fluorescence intensity (a.u.)

row,Sequence,binding signal
1,AGAGAAAGGAAGGGAAGAGAGAGGGTGATGACGTGGCGACCGGAGTCACCTAGTGCAG,35600 fluorescence intensity (a.u.)
2,TGGAGAGGGAACCAACAACAAACAACCAGCTGCCTCGCCGCGGAGTCACCTAGTGCAG,47200 fluorescence intensity (a.u.)
3,ACTGGCTTCAATTTATCTATAGCTAATCTAATAGCTAATTCGGAGTCACCTAGTGCAG,33900 fluorescence intensity (a.u.)
4,ACAGGCATAGAGGCTGCTGACACACACCATCCGATCTGTCCGGAGTCACCTAGTGCAG,4990 fluorescence intensity (a.u.)
5,GAGCAGGAGGAGCTGAGCGACTCCGAGTCGGGCGCCGAGTCGGAGTCACCTAGTGCAG,40100 fluorescence intensity (a.u.)
6,AAATGTTATGAGTACGATGACACATTAAAACACAGTCATTCGGAGTCACCTAGTGCAG,4650 fluorescence intensity (a.u.)
7,TAGCCAGGAGGGAGGTGGCAAAACAGAATGATGGGAGGGACGGAGTCACCTAGTGCAG,3220 fluorescence intensity (a.u.)
8,CAAGGCGGCCCAACCATCTTCGAAATGCGGCCCATGACGACGGAGTCACCTAGTGCAG,39100 fluorescence intensity (a.u.)
9,AGATTAGGTTGCTGTAGCCATGACTGTGAGTTGTGACTAGCGGAGTCACCTAGTGCAG,4030 fluorescence intensity (a.u.)
10,TTATGTTTGAATTTAAGTTTTGAGTTTTGTTGCGTGCGCACGGAGTCACCTAGTGCAG,28800 fluorescence intensity (a.u.)
11,GTCGGATCCCCGCGCAATCATACACACGTGTCGCCGTCGCCGGAGTCACCTAGTGCAG,8730 fluorescence intensity (a.u.)
12,ATAAAATTTTATGATATATAGATAATAATTTTACTTGCAACGGAGTCACCTAGTGCAG,4550 fluorescence intensity (a.u.)
13,ACCACCACCTCGGCATCTCCTCGTCCTCGAGCCCAATACTCGGAGTCACCTAGTGCAG,3660 fluorescence intensity (a.u.)
14,CTTCATACTGCAGTATCTGAAAAGATGTCATTGTAAAGTTCGGAGTCACCTAGTGCAG,3140 fluorescence intensity (a.u.)
15,TTAGACACGTAGGTGCCATGTCAGCCAAAACCACCGAGGGCGGAGTCACCTAGTGCAG,17100 fluorescence intensity (a.u.)
16,CTACACACGAGACGTGCAAACCTGCAGATTTTGTTACTTGCGGAGTCACCTAGTGCAG,4830 fluorescence intensity (a.u.)
17,AGATCGACCAATGATACACACACAGCATATGAATCCTTTCCGGAGTCACCTAGTGCAG,41400 fluorescence intensity (a.u.)
18,TTCCCGGTCTCTTATTATCCATATCATAAGTAAATTAGTTCGGAGTCACCTAGTGCAG,7670 fluorescence intensity (a.u.)
19,CCGAATCCGGCCACCCCGCCGCCTCCACGCGCATCACCGCCGGAGTCACCTAGTGCAG,3220 fluorescence intensity (a.u.)
20,TCACACCCCATCTATGTTGTCGCTCCACATAGGCTAGGCCCGGAGTCACCTAGTGCAG,3260 fluorescence intensity (a.u.)
21,GAGAGATCGTACACGAGTCATTTCAACTCGGACAATTTGCCGGAGTCACCTAGTGCAG,3180 fluorescence intensity (a.u.)
